Experimental data: PubChem BioAssay (Tox21)
The source made the active and inactive calls. Calls follow the shape of the dose curve; as a rule, active = well fitted curve in the direction sought with a large enough effect in the repeat runs; inconclusive = weak or mixed curves; inactive = flat fitted curve, though single readings scatter.

test: qHTS assay to test for compound auto fluorescence at 535 nm (green) in HEK293 cells (AID 720680); conditions: green autofluorescence 485/535 nm; series mostly up to 91.3 µM
Description: U.S. Tox21 Program National Center for Advancing Translational Sciences [NCATS] NIH Chemical Genomics Center [NCGC] U.S. Environmental Protection Agency [EPA] National Institutes of Environmental Health Sciences [NIEHS] National Toxicology Program [NTP] U.S. Food and Drug Administration [FDA] Tox21 Assay Overview: Compound auto fluorescence often interferes with screening of the compound library against various biological targets and signaling pathways. Some of these compounds may have fluorophoric properties. Such properties may interfere with the assay outputs resulting in false positives and/or negatives. To decrease such complications and ensure the compound activities are relevant in terms of biological response, the Tox21 10K compound library was screened for auto fluorescence. From the fluorophores used as reporter signals in our screening assays, the auto fluorescence equivalencies of compounds against three fluorophores have been evaluated: Triamterene, Fluorescein and Rose Bengal sodium for blue, green and red fluorescence, respectively. The fluorescence intensities were measured using Excitation/Emission wavelengths at 405/460nm, 485/535nm and 540/590nm for blue, green and red labels, respectively. This assay includes the green fluorescence data.
Tox21 Assay Protocol Summary: 2,000 HEK293 cells in 5 uL of culture medium containing 10% dialyzed FBS per well were dispensed into black wall/clear bottom 1536-well plates using a Multidrop Combi Dispenser (Thermo Scientific). The assay plates were incubated for 4-5 hr at 37C to allow cell attachment to the well bottom, followed by the transfer of 23 nL compound or DMSO vehicle by a pintool work station (Kalypsys, San Diego, CA). After the assay plates were incubated overnight at 37C and 5% CO2, fluorescence intensities in the assay plates were measured by an Envision (PerkinElmer, Shelton, CT) plate reader using three labels for measuring blue, green and red fluorescence at […] 460, 535 and 590nm respectively.

Question: With `CC(=O)OCCC1CCCCC1` as the molecule, how does the outcome read?
Answer: Its outcome is “inactive”.

Question: For `CSCC[C@H](NC(=O)[C@H](Cc1c[nH]c2ccccc12)NC(=O)CCNC(=O)OC(C)(C)C)C(=O)N[C@@H](CC(=O)O)C(=O)N[C@@H](Cc1ccccc1)C(N)=O`, which outcome is on record?
Answer: Its outcome is “inactive”.

Question: For `CCCCCCCCCCCCCCCC(=O)OCC`, which outcome is on record?
Answer: Its outcome is “inactive”.

Question: Which outcome does the source give for `CC(=O)NCCO` here?
Answer: The outcome was “inactive”.

Question: With `CC1CCC(C(C)CS)CC1S` (stereo not given) as the molecule, how does the outcome read?
Answer: The outcome was “inactive”.

Question: For `CC(C)COC(=O)COc1cc(Cl)c(Cl)cc1Cl`, which outcome is on record?
Answer: The outcome was “inactive”.

Question: With `CNCc1ccc(NC(=O)c2c[nH]c3c2C(=O)CCC3)cc1` as the molecule, how does the outcome read?
Answer: The outcome was “inactive”.

Question: For `CCOC(=O)c1ccc(NC(=O)CN2CCCCC2)cc1`, which outcome is on record?
Answer: The outcome was “inactive”.

Question: For `CCCOC(=O)c1c(Cl)c(Cl)c(Cl)c(Cl)c1C(=O)OCCC`, which outcome is on record?
Answer: Its outcome is “inactive”.

Question: Which outcome does the source give for `O=C1NC(=O)c2cccc3cccc1c23` here?
Answer: Its outcome is “inactive”.

Question: For `C=C(C)C(=O)OCCC(F)(F)C(F)(F)C(F)(F)C(F)(F)C(F)(F)C(F)(F)F`, which outcome is on record?
Answer: Its outcome is “inactive”.

Question: With `COC(CC(C)CCCC(C)(C)O)OC` (stereo not given) as the molecule, how does the outcome read?
Answer: Its outcome is “inactive”.

Question: For `O=C(O)c1cccc(C[C@@H]2COc3ccc(OCc4nc5cc(F)ccc5s4)cc3[C@@H]2O)c1`, which outcome is on record?
Answer: Its outcome is “inactive”.

Question: For `Nc1nc2ccc(OC(F)(F)F)cc2s1`, which outcome is on record?
Answer: Its outcome is “inactive”.

Question: Which outcome does the source give for `O=C(Nc1ccc(C(=O)O)c(O)c1)c1ccccc1` here?
Answer: The outcome was “inactive”.

Question: Which outcome does the source give for `COc1ccc(-c2cc(=S)ss2)cc1` here?
Answer: Its outcome is “inactive”.

Question: For `CCCCOC(=O)CCCCC(=O)OCCCC`, which outcome is on record?
Answer: The outcome was “inactive”.

Question: Which outcome does the source give for `CC(=O)OCC(C)C` here?
Answer: Its outcome is “inactive”.

Question: For `O[C@@H](CNC[C@H](O)[C@H]1CCc2cc(F)ccc2O1)[C@@H]1CCc2cc(F)ccc2O1`, which outcome is on record?
Answer: Its outcome is “inactive”.

Question: Which outcome does the source give for `COc1ccc(C(=O)NCc2ccc(OCCN(C)C)cc2)cc1OC` here?
Answer: The outcome was “inactive”.

Question: With `Nc1ccc(S(=O)(=O)NCc2ccccc2)cc1` as the molecule, how does the outcome read?
Answer: The outcome was “inactive”.

Question: With `CN(C)CC/C=C1\c2ccccc2Sc2ccc(Cl)cc21` as the molecule, how does the outcome read?
Answer: The outcome was “inactive”.

Question: With `CNS(=O)(=O)c1cc(C(=O)N2CCC(CCN3C4CCC3CC(n3c(C)nc5ccccc53)C4)(c3cccc(F)c3)CC2)c(Cl)cc1F` (stereo not given) as the molecule, how does the outcome read?
Answer: Its outcome is “inactive”.

Question: For `NC(=O)CCCCC(N)=O`, which outcome is on record?
Answer: Its outcome is “inactive”.

Question: For `CC(C)c1ccc(C#N)cc1`, which outcome is on record?
Answer: Its outcome is “inactive”.

Question: With `Cc1c[nH]c2ccccc12` as the molecule, how does the outcome read?
Answer: Its outcome is “inactive”.

Question: Which outcome does the source give for `CCO[Si](C)(CCCOCC1CO1)OCC` (stereo not given) here?
Answer: Its outcome is “inactive”.

Question: Which outcome does the source give for `CCN(CC)CCOC(=O)C(c1ccccc1)c1ccccc1` here?
Answer: The outcome was “inactive”.

Question: Which outcome does the source give for `CCC(CO)(CO)[N+](=O)[O-]` here?
Answer: Its outcome is “inactive”.

Question: With `CCCCCCCC(=O)OCCCCCC` as the molecule, how does the outcome read?
Answer: The outcome was “inactive”.

Question: Which outcome does the source give for `c1ccc2sc(SSc3nc4ccccc4s3)nc2c1` here?
Answer: Its outcome is “inactive”.

Question: Which outcome does the source give for `Nc1ccc(N=Nc2ccc(N)cc2)cc1` here?
Answer: Its outcome is “inactive”.

Question: Which outcome does the source give for `CC/C=C\C/C=C\C/C=C\CCCCCCCC(=O)OCC` here?
Answer: Its outcome is “inactive”.

Question: Which outcome does the source give for `O=C(O)CCCc1c[nH]c2ccccc12` here?
Answer: Its outcome is “inactive”.

Question: With `O=C(/C=C/c1ccc([N+](=O)[O-])cc1)c1ccccc1` as the molecule, how does the outcome read?
Answer: The outcome was “inactive”.

Question: For `COc1cc(S(=O)(=O)Nc2ccccc2)c(OC)cc1N`, which outcome is on record?
Answer: Its outcome is “inactive”.

Question: With `CC1=CC[C@@]23C[C@@H]1C(C)(C)[C@@H]2CC[C@H]3C` as the molecule, how does the outcome read?
Answer: Its outcome is “inactive”.

Question: For `C=Cc1ccc(OC(C)=O)cc1`, which outcome is on record?
Answer: The outcome was “inactive”.

Question: Which outcome does the source give for `BrC(Br)C(Br)Br` here?
Answer: Its outcome is “inactive”.

Question: Which outcome does the source give for `CC(C)(C)C(O)/C=C/c1ccc2c(c1)OCO2` (stereo not given) here?
Answer: Its outcome is “inactive”.
